PubChem BioAssay (NCATS)
Where “and” joins values, the source holds several entries; their conditions need not be identical. Identical values can stand only once. Results filed as inconclusive are left out. A call without a number means that no potency is given here. Some structures have more than one record in an assay (separate samples or runs), and their calls can disagree. Calls of active or inactive are those of the source. Calls follow the shape of the dose curve; as a rule, active = well fitted curve in the direction sought with a large enough effect; inconclusive = small, poorly fitted or top-dose-only effect, or another doubt; inactive = no such curve, though single readings can be large; an effect the other way counts as inactive or inconclusive.

Legend:
[1] = Viability qHTS for spleen associated tyrosine kinase inhibitor (SYKi) naive MV4-11 cells (AID 1963823); also: nearly all actives have a fitted effect of over 40% in size
Method in brief: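 qHTS, SYK inhibitor-naive MV4-11; 500 cells/well; 72 hr compound exposure, 37 C; CellTiter-Glo added, 10 min RT; luminescence read.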

[2] = Viability qHTS for spleen associated tyrosine kinase inhibitor (SYKi) drug resistant MV4-11 cells (AID 1963824); also: nearly all actives have a fitted effect of over 35% in size
Method in brief: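 CellTiter-Glo luminescence, read 10 min after reagent addition, reports viability after a 72 hr compound exposure. Cells are an MV4-11 line made resistant to SYK inhibition, seeded at 500 per well onto compound-containing plates.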

[3] = Quantitative highthroughput screen to assess conditional lethalithy of NOMO1 cells grown in RPMI1640 with untreated serum (RPMI+s) (AID 1963876); also: nearly all actives have a fitted effect of over 35% in size
Method in brief: (§1)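 Each medium arm—HPLM with 10% dialyzed FBS, or RPMI1640 with 5 mM glucose and 10% untreated or dialyzed FBS—was screened against an 11-point, 3-fold compound titration for 48 h at 37 °C, with CellTiter-Glo luminescence as endpoint.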

[4] = Quantitative highthroughput screen to assess conditional lethalithy of NOMO1 cells grown in RPMI1640 with dialyzed fetal bovine serum (RPMI+ds) (AID 1963877); also: nearly all actives have a fitted effect of over 30% in size; as to Viability: series mostly up to about 46 µM
Method in brief: as §1

[5] = Quantitative highthroughput screen to assess conditional lethalithy of NOMO1 cells grown in Human Plasma-Like Medium with dialyzed fetal bovine serum (HPLM+ds) (AID 1963878); also: nearly all actives have a fitted effect of over 35% in size
Method in brief: as §1

[6] = Quantitative highthroughput screen to assess conditional lethalithy of P12 Ichikawa cells grown in RPMI1640 with untreated serum (RPMI+s) (AID 1963881); conditions: Potency: viability; also: nearly all actives have a fitted effect of over 35% in size; as to Viability: series mostly up to about 46 µM
Method in brief: as §1

[7] = Quantitative highthroughput screen to assess conditional lethalithy of SEM cells grown in Human Plasma-Like Medium with dialyzed fetal bovine serum (HPLM+ds) (AID 1963882); also: nearly all actives have a fitted effect of over 35% in size; as to Viability: series mostly up to about 46 µM
Method in brief: as §1

[8] = Cellular viability qHTS for adrenocortical cancer (ACC) cell line SW-13 (AID 1963989); conditions: SW-13 ACC cells viability, CellTiter-Glo, 48 h; activity (max response): stronger effect = lower value; also: nearly all actives have a fitted effect of over 65% in size;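 as to activity (max response): cells grown in serum-free medium with ITS supplement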
Method in brief: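 Viability was read as CellTiter-Glo luminescence after 48 h compound treatment (up to 46 uM final) of SW-13 cells grown serum-free; titration curves were fit with a four-parameter logistic model to give IC50 and efficacy.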

[9] = Quantitative highthroughput screen to assess conditional lethalithy of P12 Ichikawa cells grown in RPMI1640 with dialyzed fetal bovine serum (RPMI+ds) (AID 1963880); conditions: Potency: P12-Ichikawa viability; also: nearly all actives have a fitted effect of over 35% in size
Method in brief: as §1

[10] = Cellular viability qHTS for adrenocortical cancer (ACC) cell line NCI-H295R (AID 1963990); also: nearly all actives have a fitted effect of over 60% in size
Method in brief: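 CellTiter-Glo ATP luminescence, read 48 h after compound addition, measured viability of NCI-H295R adrenocortical cells grown serum-free with ITS. Final concentrations spanned up to 46 uM. Data normalized to DMSO and doxorubicin, fitted for IC50 and maximal response.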

[11] = Quantitative highthroughput screen to assess conditional lethalithy of SEM cells grown in RPMI1640 with dialyzed fetal bovine serum (RPMI+ds) (AID 1963884); also: nearly all actives have a fitted effect of over 35% in size; as to Viability: series mostly up to about 46 µM
Method in brief: as §1

[12] = Quantitative highthroughput screen to assess conditional lethalithy of P12 Ichikawa cells grown in Human Plasma-Like Medium with dialyzed fetal bovine serum (HPLM+ds) (AID 1963879); conditions: Potency: viability; also: nearly all actives have a fitted effect of over 35% in size; as to Viability: series mostly up to about 46 µM
Method in brief: as §1

[13] = Quantitative highthroughput screen to assess conditional lethalithy of SEM cells grown in RPMI1640 with unreated serum (RPMI+s) (AID 1963883); also: nearly all actives have a fitted effect of over 35% in size
Method in brief: as §1
Potency is read from the fitted curve at half-maximal effect.

Compound	Potency [1]	Potency [2]	Potency [3]	Potency [4]	Potency [5]	Potency [6]	Potency [7]	activity (max response) [8]	Potency [9]	Potency [10]	Potency [11]	Potency [12]	Potency [13]	Potency [8]
O=c1c(O)c(-c2ccc(O)c(O)c2)oc2cc(O)cc(O)c12	23.7 µM (active) and inactive	inactive and 16.4 µM (active)	inactive	inactive	inactive	inactive	inactive	-23.2% (inactive) and 14.3% (inactive)	–	–	–	–	–	–
O=C(O)c1ccc(-c2c[nH]c3ncc(-c4ccccc4)cc23)cc1C1CCCC1	1.18 µM (active)	651 nM (active) and 2.35 µM (active)	inactive	inactive	inactive	–	–	–	6620 nM (active)	inactive	–	–	–	–
COc1ccc2c(c1)c(CC(=O)O)c(C)n2C(=O)c1ccc(Cl)cc1	inactive	inactive	inactive	inactive	inactive	inactive	inactive	-9.65% (inactive) and -2.21% (inactive)	inactive	inactive	inactive	–	–	–
O=C(Nc1cccc(Cl)c1)Nc1ncc(CCNc2ncnc3ccsc23)s1	0.0206 µM (active)	0.0326 µM (active)	296 nM (active)	332 nM (active)	105 nM (active)	–	–	–	–	3550 nM (active)	209 nM (active)	372 nM (active)	209 nM (active)	28200 nM (active)
Cc1cnc(Nc2cccc(CN3CCOCC3)c2)nc1Nc1cccc(S(=O)(=O)NC(C)(C)C)c1	0.0934 µM (active)	0.186 µM (active)	inactive	inactive	inactive	inactive	–	-8.11% (inactive)	–	–	–	–	–	–
Cc1nc(Nc2n[nH]c3c2CN(C(=O)N[C@H](CN(C)C)c2ccccc2)C3(C)C)c2sccc2n1	0.0132 µM (active)	0.0118 µM (active)	1320 nM (active)	3720 nM (active)	1480 nM (active)	1660 nM (active)	743 nM (active)	–	1480 nM (active)	28200 nM (active)	1180 nM (active)	–	332 nM (active)	3160 nM (active)
Cc1ccc(F)c(NC(=O)Nc2ccc(-c3cccc4[nH]nc(N)c34)cc2)c1	0.0166 µM (active)	0.0231 µM (active)	inactive	inactive	inactive	inactive	–	–	inactive	15800 nM (active)	5900 nM (active)	–	10500 nM (active)	22400 nM (active)
Cc1cc(O)c2c(c1)C(=O)c1cccc(O)c1C2=O	inactive	inactive	inactive	inactive	20900 nM (active)	inactive	–	-6.49% (inactive)	–	inactive	–	18700 nM (active)	–	–
CCC(=O)N[C@H]1CC[C@H](C(=O)N(C)c2ccc(-c3nc4ccccc4o3)cc2)C1	14.8 µM (active)	14.8 µM (active)	inactive	inactive	inactive	–	inactive	–	–	inactive	–	inactive	–	–
O=C1N(c2ccccc2)c2ccccc2C1(Cc1ccncc1)Cc1ccncc1	inactive	inactive	inactive	inactive	inactive	–	inactive	-5.03% (inactive) and 7.18% (inactive)	–	inactive	inactive	inactive	–	–
C[C@H]1COC2=C1C(=O)C(=O)c1c2ccc2c1CCCC2(C)C	5.9 µM (active)	5.25 µM (active)	inactive	inactive	inactive	inactive	–	-2.17% (inactive)	–	–	13200 nM (active)	–	2350 nM (active)	–
NCCc1cnc[nH]1	13.3 µM (active)	inactive	inactive	inactive	inactive	inactive	–	7.56% (inactive) and -0.338% (inactive)	inactive	inactive	–	–	–	–
O=C(/C=C\n1cnc(-c2cc(C(F)(F)F)cc(C(F)(F)F)c2)n1)NNc1cnccn1	0.833 µM (active)	1.18 µM (active)	1050 nM (active)	933 nM (active)	831 nM (active)	524 nM (active)	741 nM (active)	–	588 nM (active)	–	741 nM (active)	–	588 nM (active)	–
CC1CNc2c(cccc2S(=O)(=O)N[C@@H](CCCN=C(N)N)C(=O)N2CC[C@@H](C)C[C@@H]2C(=O)O)C1 (stereo not given in full)	inactive	inactive	inactive	inactive	inactive	inactive	inactive	-14.2% (inactive)	inactive	inactive	inactive	–	inactive	–
OC[C@H](Cc1ccccc1)Nc1nc(Oc2ccc3c(c2)CCC3)nc2c1ncn2Cc1ccc(-c2ccccc2)cc1	13.2 µM (active)	10.5 µM (active)	inactive	inactive	inactive	inactive	–	-12.9% (inactive)	–	–	inactive	–	inactive	–
O=c1cc(CN2CCOCC2)occ1OCCCCCSc1ccnc2cc(C(F)(F)F)ccc12	11.8 µM (active)	9.34 µM (active)	inactive	inactive	inactive	–	inactive	–	–	–	inactive	–	inactive	–
